From PubChem BioAssay (NCI) come the findings set out here.

Common to all, as to test: NCI-60 one-dose screen, 48 h (100 = growth as untreated, 0 = no growth, -100 = all killed)
One experiment has as its system NCI-H23 lung. Conditions: 10 µM unless noted.
The test system of another experiment is NCI-H226 lung. Conditions: 10 µM unless noted.
The subject of a further experiment is NCI-H322M lung. Conditions: 10 µM unless noted.
In a further experiment the test system is HOP-62 NSCLC. Conditions: 10 µM unless noted.
For a further experiment, the system named is NCI-H460 lung. Conditions: 10 µM unless noted.
A further experiment relates to HOP-92 NSCLC. Conditions: 10 µM unless noted.
The test system of the next experiment is NCI-H522 lung. Conditions: 10 µM unless noted.
For a further experiment, the system named is A549/ATCC NSCLC. Conditions: 10 µM unless noted.
For a further experiment, the system named is 786-0 renal. Conditions: 10 µM unless noted.
The subject of a further experiment is COLO 205 colon. Conditions: 10 µM unless noted.
For another experiment, the system named is DU-145 prostate. Conditions: 10 µM unless noted.
The subject of a further experiment is K-562 leukemia. Conditions: 10 µM unless noted.
A further experiment deals with MALME-3M melanoma. Conditions: 10 µM unless noted.
The next experiment deals with MDA-MB-231 breast. Conditions: 10 µM unless noted.
A further experiment has as its system RXF 393 renal. Conditions: 10 µM unless noted.
The subject of a further experiment is SF-268 CNS. Conditions: 10 µM unless noted.
The subject of another experiment is SF-295 CNS. Conditions: 10 µM unless noted.
For a further experiment, the system named is SF-539 CNS. Conditions: 10 µM unless noted.
The subject of a further experiment is UACC-257 melanoma. Conditions: 10 µM.
For the next experiment, the system named is M14 melanoma. Conditions: 10 µM unless noted.

Compounds without any hit were thinned out: in the full panel of roughly 83,000, 20% have a hit.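 Single-concentration screen, 48 h exposure, 96-well plates. Endpoint: percent growth. Below 10 = active.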 Unmarked numbers belong to inactive results. Activity calls are given as the source filed them.

For `O=C1/C(=C/c2ccc([N+](=O)[O-])cc2)SC(=Nc2ccccc2)N1Nc1ccccc1`, the growth with NCI-H23 lung was 60.5%; in the experiment with NCI-H226 lung it was 85.1%; in the experiment on NCI-H322M lung, 60.9%; in the experiment with HOP-62 NSCLC, 97.1%; with NCI-H460 lung, 50.9%; with HOP-92 NSCLC, 108%. In addition, the growth with NCI-H522 lung was 58.1%; in the experiment with A549/ATCC NSCLC, 71.5%; in the experiment on 786-0 renal, 66.4%; in the experiment with COLO 205 colon, 92.6%; in the experiment on DU-145 prostate it was 63.5%; in the experiment with K-562 leukemia, 17.8%. The growth in the experiment on MALME-3M melanoma is 90.3%; with MDA-MB-231 breast, 54.7%; in the experiment with RXF 393 renal, 58.9%; in the experiment on SF-268 CNS, 73%; with SF-295 CNS, 87.1%; in the experiment on SF-539 CNS, 65.1%. Further, the growth was 89.7% in the experiment with UACC-257 melanoma and 80.1% with M14 melanoma.
For `CC(=O)c1ccc(NC(=O)COc2ccc(C3SCC(=O)N3c3ccc(Br)cc3)cc2)cc1` (stereo not given), the growth was 95.1% in the experiment with NCI-H23 lung; 93% in the experiment with NCI-H226 lung; 99.1% with NCI-H322M lung; 93.5% in the experiment on HOP-62 NSCLC; 108% in the experiment on NCI-H460 lung; 84.4% in the experiment on HOP-92 NSCLC. Further, the growth in the experiment with NCI-H522 lung is 84.8%; in the experiment on A549/ATCC NSCLC it was 93.9%; in the experiment on 786-0 renal, 104%; in the experiment on COLO 205 colon, 104%; in the experiment with DU-145 prostate, 104%; with K-562 leukemia it was 90.8%. The growth in the experiment with MALME-3M melanoma is 107%; with MDA-MB-231 breast, 90.6%; in the experiment with RXF 393 renal, 99.3%; with SF-268 CNS it was 103%; in the experiment on SF-295 CNS it was 98%; with SF-539 CNS it was 99.2%. For the same compound, the growth was 102% in the experiment with UACC-257 melanoma and 99.9% in the experiment on M14 melanoma.
For the compound `Cn1cc2c(c1)-c1c(sc3nc(-c4ccc(NC(=O)Nc5cc(C(C)(C)C)on5)cc4)cn13)CC2`, the growth was 50.7% with NCI-H23 lung; 51.8% with NCI-H226 lung; 75.6% in the experiment on NCI-H322M lung; 16.7% in the experiment on HOP-62 NSCLC; 27.5% in the experiment with NCI-H460 lung; 42.8% with HOP-92 NSCLC. Further, the growth with NCI-H522 lung is 81.5%; in the experiment with A549/ATCC NSCLC it was 64.5%; in the experiment on 786-0 renal it was -3.49% (active); with COLO 205 colon, 45.6%; in the experiment with DU-145 prostate, 57.9%; in the experiment on K-562 leukemia it was 15.3%. For the same compound, the growth is 66.2% in the experiment with MALME-3M melanoma; 49.8% in the experiment with MDA-MB-231 breast; -23.4% (active) in the experiment on RXF 393 renal; 50.5% with SF-268 CNS; -41% (active) in the experiment with SF-295 CNS; 22.3% in the experiment with SF-539 CNS. Further, the growth was 93.1% with UACC-257 melanoma and 60.5% with M14 melanoma.
On to `CCN1C(=O)N(CC)C2SC(N/N=C/C=C/c3ccccc3OC)=NC21` (stereo not given), for which the growth is 30.4% in the experiment with NCI-H23 lung; 54.9% with NCI-H226 lung; 44.8% in the experiment with NCI-H322M lung; 47.3% with HOP-62 NSCLC; 2.9% (active) in the experiment with NCI-H460 lung; 39.1% in the experiment on HOP-92 NSCLC. The growth is 1.31% (active) in the experiment with NCI-H522 lung; 27.1% in the experiment with A549/ATCC NSCLC; 23.8% in the experiment with 786-0 renal; 7.22% (active) in the experiment on COLO 205 colon; 12.9% in the experiment with DU-145 prostate; 18.3% in the experiment on K-562 leukemia. Moreover, the growth with MALME-3M melanoma is 50.4%; in the experiment with MDA-MB-231 breast, 26.5%; in the experiment on RXF 393 renal it was 20.5%; in the experiment on SF-268 CNS it was 50.9%; in the experiment on SF-295 CNS it was 5.32% (active); with SF-539 CNS, -10.6% (active). The growth was 73.5% in the experiment on UACC-257 melanoma and 0.965% (active) with M14 melanoma.
For the compound `CC(=O)Nc1ccc(NC(=O)Nc2cccc(-c3nc(-c4ccc(NC(=O)c5cccnc5)cc4Cl)no3)c2)cc1C(F)(F)F`, the growth with NCI-H23 lung was -63.3% (active); in the experiment with NCI-H226 lung it was -55.2% (active); with NCI-H322M lung, -34.2% (active); in the experiment with HOP-62 NSCLC, -58.1% (active); in the experiment with NCI-H460 lung, -64.9% (active); with HOP-92 NSCLC it was -65.6% (active). Moreover, the growth with NCI-H522 lung was -46.3% (active); with A549/ATCC NSCLC it was -1.13% (active); in the experiment on 786-0 renal, -35.6% (active); in the experiment on COLO 205 colon it was -53.1% (active); in the experiment on DU-145 prostate it was -13.9% (active); with K-562 leukemia, -1.38% (active). Also, the growth in the experiment with MALME-3M melanoma is -84.9% (active); in the experiment with MDA-MB-231 breast it was -60.3% (active); in the experiment on RXF 393 renal it was -79.5% (active); in the experiment with SF-268 CNS it was -33.1% (active); in the experiment with SF-295 CNS it was -69.6% (active); in the experiment on SF-539 CNS it was -87.6% (active). Also, the growth was -43.7% (active) in the experiment with UACC-257 melanoma and -58.7% (active) with M14 melanoma.
`O=C1Nc2cc(OC(F)(F)F)ccc2Oc2ccc(-c3ccnc(N4CCNCC4)c3)cc21`: the growth with NCI-H23 lung is 27.4%; with NCI-H226 lung, 53%; in the experiment on NCI-H322M lung, 39%; in the experiment on HOP-62 NSCLC, 21.6%; in the experiment on NCI-H460 lung it was -80.6% (active); in the experiment on HOP-92 NSCLC, -0.729% (active). Further, the growth in the experiment with NCI-H522 lung was -57.2% (active); in the experiment with A549/ATCC NSCLC, 9.42% (active); with 786-0 renal, -62.7% (active); in the experiment with COLO 205 colon, -80.2% (active); in the experiment with DU-145 prostate, -48.5% (active); in the experiment with K-562 leukemia, -11.4% (active). Besides, the growth in the experiment with MALME-3M melanoma was -79.3% (active); with MDA-MB-231 breast it was -38.2% (active); with RXF 393 renal it was -73.4% (active); in the experiment on SF-268 CNS it was 26.8%; in the experiment on SF-295 CNS, -25.7% (active); with SF-539 CNS, -89.8% (active). The values for the growth in the experiment with UACC-257 melanoma and in the experiment on M14 melanoma were 77.3% and -90.5% (active), respectively.
Turning to `CN(c1ccc(F)cc1)S(=O)(=O)c1ccc(-c2cnc(C3CC3)o2)cc1`, the growth was 30.5% in the experiment on NCI-H23 lung; 60.5% with NCI-H226 lung; 45.6% in the experiment on NCI-H322M lung; 44.1% in the experiment on HOP-62 NSCLC; 17.2% with NCI-H460 lung; 81.1% in the experiment with HOP-92 NSCLC. The growth in the experiment on NCI-H522 lung was 25.6%; in the experiment with A549/ATCC NSCLC it was 31.1%; with 786-0 renal it was 50.3%; in the experiment on COLO 205 colon, 6.42% (active); with DU-145 prostate, 23.5%; in the experiment with K-562 leukemia, 10.3%. Also, the growth in the experiment with MALME-3M melanoma is 65.3%; in the experiment with MDA-MB-231 breast, 28.4%; with RXF 393 renal it was -8.88% (active); with SF-268 CNS, 64.2%; with SF-295 CNS, -12.9% (active); with SF-539 CNS it was 4.96% (active). The growth in the experiment on UACC-257 melanoma was 70.9%; in the experiment on M14 melanoma it was 14.6%.
